Assay [1] in a line: qHTS assay to identify small molecule antagonists of the estrogen receptor alpha (ER-alpha) signaling pathway using the BG1 cell line in the presence of 0.1 nM 17-beta-estradiol - cell viability counter screen (AID 1259241). Further: nearly all actives have a fitted effect of over 40% in size. A digest of the protocol:
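VM7Luc4E2 cells (endogenous ER-alpha, 4×ERE-luciferase), hormone-starved 5 days in charcoal-stripped FBS, were treated with compounds plus 0.1 nM 17beta-estradiol for 22 hr at 37C; viability read in same wells as CellTiter-Fluor live-cell protease fluorescence.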
For orientation: qHTS replaces the single test concentration by a dilution series.

Assay [2] can be described thus: qHTS assay to identify small molecule antagonists of the androgen receptor (AR) signaling pathway using the MDA cell line in the presence of 0.5 nM R1881 - cell viability counter screen (AID 1259242). Further: nearly all actives have a fitted effect of over 45% in size. An outline of the steps:
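Viability of MDA-kb2 cells was multiplexed with the luciferase AR readout; after 16 hr with compounds and R1881 at 0.5 nM final, CellTiter-Fluor fluorescence was recorded.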

The nature of assay [3]: qHTS assay to identify small molecule HDAC inhibitors (AID 1259364).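 Further: wild-type HCT-116 cells with endogenous class I/II HDAC activity; top concentration of the series differs between compounds; nearly all actives have a fitted effect of over 45% in size.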 A digest of the protocol:
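Read-out: luminescence of HDAC-Glo I/II reagent, 30 min RT, reflecting class I/II deacetylase activity in whole HCT-116 cells pre-exposed 2 h to DMSO-dissolved compounds.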

A short description of assay [4]: qHTS assay to identify small molecule HDAC inhibitors - cell viability counter screen (AID 1259365). Further: series mostly up to about 92 µM; nearly all actives have a fitted effect of over 50% in size. An outline of the steps: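 Wild-type HCT-116 cells were seeded at 1,500 per well, incubated overnight at 37 C, then exposed to compounds in DMSO for 2hr. Viability was read by CellTiter-Glo luminescence after 30min at room temperature.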
The nature of assay [5]: qHTS assay to identify small molecule agonists of the sonic hedgehog signaling (Shh) pathway - cell viability counter screen (AID 1259366). Further: nearly all actives have a fitted effect of over 50% in size. Further: potency means the concentration at half of the fitted maximal effect. A digest of the protocol:
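NIH/3T3-derived 3T3 Gli1-Luc cells (stable Gli1-responsive firefly luciferase reporter) were seeded, rested 4 hr at 37 C/5% CO2, then exposed to compounds in DMSO for 24 hr; viability was read by CellTiter-Fluor fluorescence in the same wells.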

Assay [6] in a line: qHTS assay to identify small molecule antagonists of the sonic hedgehog signaling (Shh) pathway - cell viability counter screen (AID 1259367). Further: nearly all actives have a fitted effect of over 55% in size. Further: potency means the concentration at half of the fitted maximal effect. An outline of the steps: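 Cells: 3T3 Gli1-Luc, 2,000/well, 4 hr pre-incubation. Compounds in DMSO, then conditioned medium. Incubation 24 hr, 37C, 5% CO2. CellTiter-Fluor at 23 hr, 1 hr, fluorescence.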
Assay [7] in a line: qHTS assay to identify small molecule agonists of the sonic hedgehog signaling (Shh) pathway (AID 1259368; calls by dose curve; further: series mostly up to about 92 µM; nearly all actives have a fitted effect of over 15% in size). An outline of the steps:
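A Gli1 transcriptional response element controlled firefly luciferase in 3T3Gli1-Luc cells. Compounds and a positive control were added 4 hr after plating, and cells were incubated a further 24 hr at 37 C before luminescence detection.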

In assay [8] the target is Estrogen receptor beta (Homo sapiens) (UniProt Q92731). Briefly: qHTS assay to identify small molecule antagonists of the estrogen receptor beta (ER-beta) signaling pathway (AID 1259378; active means well fitted inhibition curve with a large enough effect in the signal ratio in the repeat runs, not every such curve was filed as active; the % refers to the signal ratio). A digest of the protocol:
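Antagonist mode: compounds added to beta-lactamase reporter HEK293T ER-beta-UAS cells stimulated with E2 (1nM final), 16 hr at 37C. LiveBLAzer B/G FRET substrate, 2 hours room temperature, fluorescence read-out.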

The nature of assay [9]: qHTS assay to identify small molecule agonists of the androgen receptor (AR) signaling pathway in the presence of an antagonist - cell viability counter screen (AID 1259379).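 Further: MDA-kb2 human breast cancer cells carrying an MMTV luciferase reporter; series mostly up to about 92 µM; nearly all actives have a fitted effect of over 25% in size.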 A digest of the protocol: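 Seed MDA-kb2 at 3,000 cells/well; incubate 5 hr, 37C, 0% CO2. Add nilutamide to 3.0uM final, then pin compounds at 15 concentrations. Incubate 16 hr. Add CellTiter-Fluor at 15 hr, read fluorescence after 1 hr.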

The nature of assay [10]: qHTS assay to identify small molecule antagonists of the estrogen receptor beta (ER-beta) signaling pathway - cell viability counter screen (AID 1259382). Further: nearly all actives have a fitted effect of over 55% in size. Further: potency means the concentration at half of the fitted maximal effect. An outline of the steps:
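In this multiplexed counter screen, cells were seeded at 2,000 per well in medium with 2% charcoal-stripped FBS and incubated 6 hr before compound and 1nM final E2 were added. Sixteen hours later, ATP-based luminescence reported viability.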

A short description of assay [11]: qHTS assay to identify small molecule agonists or antagonists of the thyroid stimulating hormone receptor (TSHR) signaling pathway - wild type cell line counter screen (AID 1259384; calls by dose curve). An outline of the steps:
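Counter screen in untransfected Hek293: compounds (15-point titration, triplicate) plus phosphodiesterase inhibitor Ro20-1724 added after 18 h plating; 30 min RT. Intracellular cAMP via competitive d2/cryptate immunoassay, 1 h incubation.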

The target in assay [12] is Thyrotropin receptor (Homo sapiens) (UniProt P16473). Kind of assay: qHTS assay to identify small molecule antagonists of the thyroid stimulating hormone receptor (TSHR) signaling pathway (AID 1259385; calls by dose curve; further: nearly all actives have a fitted effect of over 20% in size). A digest of the protocol: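 Antagonist mode: compound-treated TSHR-expressing HEK293 cells were stimulated with 1.5 ng/mL TSH (final) in presence of Ro20-1724 for 30 min at RT. HTRF cAMP detection after 1 h; each compound tested at 15 concentrations, triplicate.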

Assay [13] can be described thus: qHTS assay to identify small molecule antagonists of the sonic hedgehog signaling (Shh) pathway (AID 1259369; calls by dose curve; further: nearly all actives have a fitted effect of over 45% in size; further: potency means the concentration at half of the fitted maximal effect). An outline of the steps: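 For antagonist detection, the reporter line received test compounds together with conditioned medium, incubated 24hr at 37 C, 5% CO2, then luminescence was recorded following 30min room-temperature luciferase reagent incubation.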

The nature of assay [14]: qHTS assay to identify small molecule agonists of the estrogen receptor beta (ER-beta) signaling pathway - cell viability counter screen (AID 1259380). Further: nearly all actives have a fitted effect of over 30% in size. Further: potency means the concentration at half of the fitted maximal effect. A digest of the protocol: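 CellTiter-Glo read, 30 min RT, same wells as bla assay; cells ER-beta-UAS-bla HEK293T; 16 hr compound, 37C; medium 2% charcoal-stripped FBS.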
Assay [15] addresses Androgen receptor (Homo sapiens) (UniProt P10275). Kind of assay: qHTS assay to identify small molecule agonists of the androgen receptor (AR) signaling pathway in the presence of an antagonist (AID 1259381; calls by dose curve; further: nearly all actives have a fitted effect of over 15% in size). An outline of the steps: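 Test compounds at 15 concentrations were incubated for 16hr with MDA-kb2 reporter cells in presence of 3.0uM nilutamide (final). Signal: ONE-Glo luciferase luminescence.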

The target is the same in assay [16]. Kind of assay: qHTS assay to identify small molecule antagonists of the androgen receptor (AR) signaling pathway using the MDA cell line in the presence of 0.5 nM R1881 (AID 1259243). Further: nearly all actives have a fitted effect of over 50% in size. A digest of the protocol:
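Reporter cells cultured without CO2 receive test chemicals, then 0.5 nM R1881 final; after 16 hr at 37C, ONE-Glo is added and light output recorded.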

The target of assay [17] is Estrogen receptor (Homo sapiens) (UniProt P03372). Kind of assay: qHTS assay to identify small molecule antagonists of the estrogen receptor alpha (ER-alpha) signaling pathway using the BG1 cell line in the presence of 0.1 nM 17-beta-estradiol (AID 1259244). Further: nearly all actives have a fitted effect of over 50% in size. A digest of the protocol: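 Estradiol at 0.1 nM (final) stimulates the endogenous ER-alpha of VM7Luc4E2 cells carrying an ERE-driven luciferase; compounds are co-incubated 22 h at 37C and luciferase output quantified by luminescence.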

Assay [18] has the same target. Kind of assay: qHTS assay to identify small molecule agonists of the estrogen receptor alpha (ER-alpha) signaling pathway in the presence of an antagonist (AID 1259383; calls by dose curve; further: top concentration of the series differs between compounds; nearly all actives have a fitted effect of over 15% in size). A digest of the protocol:
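Stably transfected VM7Luc4E2 reporter cells, kept 5 days in charcoal-stripped serum, received ICI-182,780 at 10.0nM final before compound addition. Following 22hr incubation at 37C and 5% CO2, luciferase signal was read by luminescence.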

For assay [19], the target named is Estrogen receptor beta (Homo sapiens) (UniProt Q92731). Kind of assay: qHTS assay to identify small molecule agonists of the estrogen receptor beta (ER-beta) signaling pathway (AID 1259377; active means well fitted activation curve with a large enough effect in the signal ratio in the repeat runs, not every such curve was filed as active; the % refers to the signal ratio). An outline of the steps:
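ER-beta-UAS-bla HEK293T (GripTite) cells carrying a UAS-driven beta-lactamase reporter, in medium with 2% charcoal-stripped FBS, were exposed to compounds for 16 hr at 37C; LiveBLAzer B/G FRET substrate was then added and fluorescence read after 2 hours at room temperature.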

“And” between values parts separate entries of the source, which are not always exact repeats. Identical values can stand only once. Unmarked numbers belong to inactive results. Results filed as inconclusive are left out. The source made the active and inactive calls. Unless noted, the call rests on the fitted dose curve; in most records, active means well fitted curve in the direction sought with a large enough effect in the repeat runs; inconclusive means weak or mixed curves; inactive means no such curve, though single readings can be large; an effect the other way counts as inactive or inconclusive.

Estrogen receptor (Homo sapiens), sequence (P03372 whole entry, looked up): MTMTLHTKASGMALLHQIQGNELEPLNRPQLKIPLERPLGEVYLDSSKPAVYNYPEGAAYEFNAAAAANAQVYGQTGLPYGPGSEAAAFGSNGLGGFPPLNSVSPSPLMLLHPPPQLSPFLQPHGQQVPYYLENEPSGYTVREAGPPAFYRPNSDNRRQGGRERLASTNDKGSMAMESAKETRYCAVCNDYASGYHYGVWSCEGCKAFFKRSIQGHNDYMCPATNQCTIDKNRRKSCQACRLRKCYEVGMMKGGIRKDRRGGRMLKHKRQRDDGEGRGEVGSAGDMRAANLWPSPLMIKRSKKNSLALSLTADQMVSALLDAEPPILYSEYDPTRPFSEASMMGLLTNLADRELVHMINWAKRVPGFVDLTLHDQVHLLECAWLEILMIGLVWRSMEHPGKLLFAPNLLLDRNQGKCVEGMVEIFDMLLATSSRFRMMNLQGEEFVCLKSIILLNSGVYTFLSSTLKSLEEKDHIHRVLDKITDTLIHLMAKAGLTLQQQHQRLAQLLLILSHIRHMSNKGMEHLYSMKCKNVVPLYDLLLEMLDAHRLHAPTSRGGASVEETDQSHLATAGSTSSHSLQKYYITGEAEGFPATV
Thyrotropin receptor (Homo sapiens), sequence (P16473 whole entry, looked up): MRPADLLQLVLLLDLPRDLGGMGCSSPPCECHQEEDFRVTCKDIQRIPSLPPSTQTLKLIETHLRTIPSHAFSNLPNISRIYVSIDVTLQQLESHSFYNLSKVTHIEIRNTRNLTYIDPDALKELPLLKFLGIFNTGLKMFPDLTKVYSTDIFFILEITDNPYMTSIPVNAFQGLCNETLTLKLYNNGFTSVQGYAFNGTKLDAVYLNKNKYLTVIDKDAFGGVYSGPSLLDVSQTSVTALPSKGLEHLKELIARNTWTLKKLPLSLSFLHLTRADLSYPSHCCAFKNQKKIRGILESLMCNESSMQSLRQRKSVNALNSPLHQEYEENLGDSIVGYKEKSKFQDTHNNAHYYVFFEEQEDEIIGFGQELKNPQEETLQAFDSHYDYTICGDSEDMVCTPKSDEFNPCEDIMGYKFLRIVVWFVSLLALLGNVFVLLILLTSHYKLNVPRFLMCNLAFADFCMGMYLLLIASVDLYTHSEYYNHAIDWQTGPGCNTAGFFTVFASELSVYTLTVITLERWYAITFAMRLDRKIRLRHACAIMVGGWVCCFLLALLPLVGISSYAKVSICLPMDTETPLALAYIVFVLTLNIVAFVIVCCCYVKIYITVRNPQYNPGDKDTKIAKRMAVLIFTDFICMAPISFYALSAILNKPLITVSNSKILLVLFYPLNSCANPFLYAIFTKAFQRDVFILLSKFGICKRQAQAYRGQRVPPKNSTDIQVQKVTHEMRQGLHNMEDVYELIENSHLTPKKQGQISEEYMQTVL
Androgen receptor (Homo sapiens), sequence (P10275 whole entry, looked up): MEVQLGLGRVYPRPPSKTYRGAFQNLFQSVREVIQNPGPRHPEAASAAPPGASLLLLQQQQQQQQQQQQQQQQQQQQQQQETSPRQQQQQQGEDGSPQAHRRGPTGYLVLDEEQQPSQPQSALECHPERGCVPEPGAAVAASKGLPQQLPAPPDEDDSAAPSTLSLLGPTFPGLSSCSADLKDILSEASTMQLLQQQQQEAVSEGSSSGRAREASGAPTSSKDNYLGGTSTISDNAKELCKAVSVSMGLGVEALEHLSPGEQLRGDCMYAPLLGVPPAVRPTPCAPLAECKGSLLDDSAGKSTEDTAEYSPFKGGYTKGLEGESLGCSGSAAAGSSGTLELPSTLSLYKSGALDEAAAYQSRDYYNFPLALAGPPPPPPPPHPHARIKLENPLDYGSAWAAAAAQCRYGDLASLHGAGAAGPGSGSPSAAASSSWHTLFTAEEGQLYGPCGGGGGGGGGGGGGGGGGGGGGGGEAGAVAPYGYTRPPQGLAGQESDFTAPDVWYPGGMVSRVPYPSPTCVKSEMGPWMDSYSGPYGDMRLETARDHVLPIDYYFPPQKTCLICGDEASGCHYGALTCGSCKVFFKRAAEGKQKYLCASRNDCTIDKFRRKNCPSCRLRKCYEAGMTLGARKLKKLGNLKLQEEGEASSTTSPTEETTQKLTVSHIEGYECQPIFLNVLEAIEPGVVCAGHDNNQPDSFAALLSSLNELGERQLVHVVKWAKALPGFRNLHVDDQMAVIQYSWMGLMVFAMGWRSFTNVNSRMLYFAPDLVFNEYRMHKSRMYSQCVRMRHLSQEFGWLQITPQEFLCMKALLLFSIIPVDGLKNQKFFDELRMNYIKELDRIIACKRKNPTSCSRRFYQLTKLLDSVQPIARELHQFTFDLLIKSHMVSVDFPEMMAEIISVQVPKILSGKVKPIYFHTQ
Estrogen receptor beta (Homo sapiens), sequence (Q92731 whole entry, looked up): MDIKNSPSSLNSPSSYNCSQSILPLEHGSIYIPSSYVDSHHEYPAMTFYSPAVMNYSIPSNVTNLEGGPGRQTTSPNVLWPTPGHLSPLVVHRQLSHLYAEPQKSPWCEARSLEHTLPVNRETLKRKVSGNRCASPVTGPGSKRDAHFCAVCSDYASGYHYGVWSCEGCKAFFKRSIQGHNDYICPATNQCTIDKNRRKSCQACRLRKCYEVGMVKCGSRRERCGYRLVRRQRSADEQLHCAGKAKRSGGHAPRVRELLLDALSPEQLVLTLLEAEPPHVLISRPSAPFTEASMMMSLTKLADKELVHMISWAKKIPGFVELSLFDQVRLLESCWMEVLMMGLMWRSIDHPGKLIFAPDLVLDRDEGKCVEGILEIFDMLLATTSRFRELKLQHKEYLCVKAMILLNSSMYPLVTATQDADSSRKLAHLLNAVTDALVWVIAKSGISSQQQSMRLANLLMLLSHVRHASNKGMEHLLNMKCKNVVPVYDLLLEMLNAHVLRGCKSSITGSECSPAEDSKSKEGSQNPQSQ

On to `CC(C)[C@H](C(=O)O[C@H](C#N)c1cccc(Oc2ccccc2)c1)c1ccc(Cl)cc1`, for which the Potency result in assay [1], in assay [2], in assay [3], in [4], in [5] and in assay [6] was “inactive” throughout. The Potency entry in assay [7], in assay [8], in assay [9], in assay [10] and in assay [12] was “inactive” each time. Moreover, the call in assay [11] was inactive.

With `CSCCCN=C=S`, the Potency result in [1], in [2], in [3], in assay [5], in assay [6] and in [7] was “inactive” each time. Besides, the Potency result in assay [13], in assay [14] and in assay [10] was “inactive” each time. Further, in assay [11], the call was inactive.

`Cc1cc(C(C)(C)c2cc(C)c(O)c(C)c2)cc(C)c1O`: the Potency entry in assay [1], in assay [2], in assay [3], in assay [4], in [6] and in assay [7] was “inactive” each time. The Potency entry in [13], in [15] and in [12] was “inactive” each time. Besides, the Potency in assay [14] was 52.7 µM (active); in [10], 26.4 µM (active). In addition, in [11], the result was inactive.

As for `COP(=O)(CCC(=O)NCO)OC`, the Potency result in assay [1], in assay [16], in assay [17], in [3], in [4] and in assay [5] was “inactive” each time. In addition, the Potency result in assay [6], in [7], in assay [13], in [9], in [14] and in [15] was “inactive” in each case. Further, the Potency result in [10], in [18] and in assay [12] was “inactive” in each case. For the same compound, the result in assay [11] was inactive.

In the case of `Clc1ccc(C(Cl)(Cl)Cl)c(Cl)c1`, the Potency entry in assay [1], in [2], in [3], in assay [4], in [5] and in assay [6] was “inactive” throughout. For the same compound, the Potency entry in assay [7], in [13], in assay [19], in [8] and in [9] was “inactive” throughout. Also, the compound was called inactive in assay [11].

As to `ClC1=C(Cl)[C@]2(Cl)[C@@H]3[C@@H](Cl)[C@H](Cl)C[C@@H]3[C@@]1(Cl)C2(Cl)Cl`, the Potency entry in [1], in assay [16], in [17], in assay [3], in [4] and in assay [5] was “inactive” in each case. Moreover, the Potency result in [6], in assay [7], in assay [13], in assay [19], in assay [8] and in assay [9] was “inactive” throughout. For the same compound, the Potency result in [14], in assay [15], in [10] and in assay [18] was “inactive” throughout.

Regarding `OC(Cc1ccccc1Cl)(Cn1cncn1)C1(Cl)CC1` (stereo not drawn), the Potency entry in assay [1], in assay [2], in assay [3], in assay [4], in assay [5] and in [6] was “inactive” each time. Besides, the Potency entry in assay [7], in assay [19], in assay [9], in assay [14], in assay [18] and in assay [12] was “inactive” throughout. In addition, the Potency in assay [13] was 12.2 µM (active). The compound was called inactive in assay [11].

On to `CC(C)CC(C)(c1ccc(O)cc1)c1ccc(O)cc1`, for which the Potency entry in [1], in assay [2], in assay [3], in assay [7] and in assay [9] was “inactive” throughout. Moreover, the Potency in assay [5] was 54.6 µM (active); in [6] it was 61.3 µM (active); in assay [13], 27.4 µM (active); in [14], 68.7 µM (active) and 61.1 µM (active); in [10], 54.6 µM (active) and 68.6 µM (active). For the same compound, in assay [11], the call was inactive.

Source of the values: PubChem BioAssay (Tox21).
